Assay outcomes deposited in PubChem by NMMLSC.
BoNT A protease: blocks Botulinum neurotoxin A light chain protease; multiplex microsphere protease substrate cleavage, flow cytometry; inhibition, % at 10 µM; actives 0.17% (n = 360,000); AID 588499; also: plate controls were buffer without enzyme for full effect and enzyme alone for no effect
BoNT-F LC inh: inhibitors of Botulinum neurotoxin F light chain protease; Multiplex microsphere protease cleavage assay, flow cytometry; actives 0.22% (n = 360,000); inhibition, % at 10 µM; AID 588497; in the data active = inhibition above about 35%, passing the limit was not always enough; inconclusive = no clear call, values can overlap the other calls; also: plate controls were buffer without enzyme for full effect and enzyme alone for no effect
Autofluor counter: compound fluorescence in toxin protease inhibitor counterscreen | compound autofluorescence counterscreen, microsphere flow cytometry; hits give high values | fluorescence intensity (concentration not given with the values) | actives 3.1% (n = 360,000) | AID 624483; in the data active = fluorescence intensity above about 16000; inconclusive = no clear call, values can overlap the other calls
Anthrax LF inh2: anthrax lethal factor protease inhibition; multiplex microsphere protease cleavage assay, LF; inhibition, % at 10 µM; actives 0.12% (n = 360,000); AID 588501; also: plate controls were buffer without enzyme for full effect and enzyme alone for no effect
Active calls of the source: *; ? = inconclusive. An excerpt weighted towards active compounds, which were near 3.5% of everything screened. Rule as the data show it, unless noted: active = inhibition above about 30%; inconclusive = no clear call, values can overlap the other calls; inactive = below that.

SMILES	BoNT A protease	BoNT-F LC inh	Autofluor counter	Anthrax LF inh2
COc1ccc(CNC(=O)C2CCCN2C)cc1OC (stereo not drawn)	-0.3	-9.0	5429	-7.5
CCOC(=O)C1CCN(S(=O)(=O)c2ccc3[nH]c(=O)ccc3c2)CC1	-0.3	-9.4	5470	-4.0
COc1cc(/C=C/C(=O)/C=C(O)/C=C/c2ccc(O)c(OC)c2)ccc1O	32.1*	-0.7	4422	10.4
Cc1ccc(CNC(=O)CCC(=O)Nc2nnc(C(C)C)s2)cc1	0.2	-7.2	5470	0.6
O=c1[nH]cc(C=NNc2ccccc2)c(=O)[nH]1	-0.1	-0.1	5595	2.8
O=C(Nc1ccccc1-c1nnc(SCc2ccc(Cl)cc2)o1)c1ccccc1	1.4	-0.6	22262*	-3.2
CN1C(=O)c2ccccc2Sc2ccc(C(=O)N3CCC4(CC3)OCCO4)cc21	2.8	2.0	19800*	-4.0
CCCCOc1ncnc2c1[nH]c1ccc(OCC)cc12	1.5	1.3	18958*	-0.5
Cc1[nH]c2ccc(C(=O)NCCCN3CCN(C)CC3)cc2c1C	0.0	-0.9	5608	-3.6
N#C/C(=C/c1ccc(N2CCCCCC2)o1)c1ccc(F)cc1	2.4	-10.3	7360	-0.8
CC(C)c1ccc(C(=O)N2CCN(c3cnn(C)c(=O)c3Cl)CC2)cc1	0.1	-4.2	4256	1.6
COc1ccc(/C=C2\Sc3ccc(C(=O)NCCCN4CCCC4)cc3N(C)C2=O)cc1OC	-4.0	-15.8	6610	-6.3
Cc1cc(C)cc(NC(=O)CSc2nnc(-c3ccccc3)n2N)c1	-1.0	-12.0	3152	-5.3
Cc1noc(C)c1COc1ccc(C(=O)NCc2cccs2)cc1	-0.3	-7.9	2857	-3.0
CS(=O)(=O)NC1c2cccc3cccc(c23)C1N1CCOCC1 (stereo not drawn)	-1.2	-3.2	8047	-1.4
NS(=O)(=O)c1ccc(-c2ccc(/C=C3\SC(=S)N(C4CCS(=O)(=O)C4)C3=O)o2)cc1 (stereo not drawn)	65.1*	19.4	4298	45.7*
COc1ccccc1-n1c(SCC(=O)Nc2ccccc2F)nc2[nH]ncc2c1=O	?	-1.7	16242*	-0.4
O=C(COc1ccc(S(=O)(=O)NCc2ccccc2)cc1)NCc1cccnc1	-6.6	-6.9	7476	-2.3
COc1cccc(-c2cc(C(=O)NCCc3ccccc3)no2)c1	7.3	8.2	21462*	-0.1
Cc1cc(C(=O)OCC(=O)N(C)c2ccccc2)c(C)o1	-0.4	-0.7	3471	8.0
O=C(CCC1CCCCC1)Nc1ccccc1O	0.4	-0.4	16345*	-1.5
Cc1nc(SCc2nc3ccc(Br)cc3[nH]2)c2oc3ccccc3c2n1	-0.1	-7.1	3072	-7.0
CCN(CC(O)Cn1c2ccccc2c2ccccc21)S(=O)(=O)c1ccc(F)cc1 (stereo not drawn)	-1.4	-11.9	10322	-7.4
O=C(Nc1cc2c3c(c1)CC(=O)N3CCC2)C1CC1	1.5	-12.6	5655	-10.0
CC(C)OC(=O)c1nn2c(C(F)(F)F)cc(-c3ccc(Br)o3)nc2c1Br	8.6	9.7	20340*	0.8
SMILES	BoNT A protease	BoNT-F LC inh	Autofluor counter	Anthrax LF inh2
CC(C)CNC(=O)C(=O)N/N=C/c1cccs1	-5.4	-6.8	18172*	-0.7
O=C(OCCN1CCCCC1)c1ccc(O)cc1	2.8	4.6	21154*	1.1
O=C(CCCCCN1C(=O)c2ccccc2C1=O)Nc1nccs1	1.9	2.4	21980*	0.7
CCCNC(=O)c1cc(-c2ccc(OC)cc2)on1	-0.2	1.4	16440*	-2.4
COc1ccccc1CC(=O)Nc1ccc(-c2noc(COc3ccc(Cl)c(C)c3)n2)cc1	?	3.7	21393*	0.0
O=c1oc2cc(OCc3nn[nH]n3)ccc2c2c1CCCC2	6.9	11.7	18827*	-5.2
CCCCNc1c2c3c(cccc3n(C)c1=O)C(=O)c1ccccc1-2	74.4*	49.8*	8728	55.6*
O=C(c1ccccc1)N1CCN(C(=O)c2ccccc2)CC1	-0.4	-4.2	3075	-4.1
COc1nc(NCc2cccnc2)nc(OC)n1	?	-4.9	16316*	1.2
COc1ccccc1NC(=O)C1CCCCN1S(=O)(=O)c1ccc(F)cc1 (stereo not drawn)	0.8	3.1	16434*	-1.6
Cc1ccc(C(=O)Oc2ccc(Br)cc2C(=S)N2CCOCC2)cc1	0.1	1.7	4972	0.5
Cc1[nH]c(=O)[nH]c(=O)c1S(=O)(=O)Nc1ccc(Br)cc1F	-2.0	-27.5	4077	-7.2
Cc1nc(SCC(=O)N2CCCCCC2)c2c(=O)n(C)c(=O)n(CC(C)C)c2n1	-1.6	-10.3	5485	-7.5
O=C(Nc1cccc(C(F)(F)F)c1)c1ccc(Cn2cc(Br)cn2)o1	4.7	5.3	17799*	-11.3
Cc1ccc(NC(=O)CSc2nncn2N)cc1C	-1.4	?	3828	5.0
C#CCOCCOCCOCCNc1nc(N2CCN(C(=O)Cn3cc(CCCCN)nn3)CC2)nc(N2CCN(C(=O)Cn3cc(CCCN=C(N)N)nn3)CC2)n1	0.0	-7.0	4115	3.8
Clc1ccc(-n2ncc3c(NCCN4CCOCC4)ncnc32)cc1	1.4	19.6	3403	2.2
Cc1ccc(C)c(NC(=O)CSc2nnc(-c3ccncc3)n2N)c1	-5.1	-5.0	21109*	-0.3
Cc1ccc(NC(=O)COC(=O)c2ccc(S(=O)(=O)N3CCCC3)cc2)cc1	1.5	9.0	5993	1.1
COc1cccc(C(=O)N(CN2CCCC2=O)c2cccc(Cl)c2)c1	-0.9	-7.9	6225	10.4
Oc1ccc(-c2c(C3=CCCCC3)sc3ccccc23)cc1	0.5	6.3	4065	6.4
COc1ccc(NC(=O)C2CCCC2)cc1S(=O)(=O)N1CCOCC1	-3.2	-2.7	5483	-1.4
Cc1noc(C)c1C(=O)Nc1sc2c(c1C(N)=O)CCCCC2	-0.5	-2.5	22480*	-1.8
CCOC(=O)c1cc(OC(=O)c2cccc([N+](=O)[O-])c2)n(-c2ccccc2)n1	?	-3.0	17208*	-0.4
O=C(O)CN1C(=O)C2(OCCO2)c2cc(Br)ccc21	-1.9	?	4096	-14.4
SMILES	BoNT A protease	BoNT-F LC inh	Autofluor counter	Anthrax LF inh2
COc1ccccc1CNC(=O)CCNS(=O)(=O)c1cc(Br)cnc1N	0.5	3.0	5620	-0.5
CC(=O)Nc1nc(-c2ccc(Cl)cc2)nc(C)c1C(C)=O	3.4	35.4*	5272	-3.9
COc1cccc(NC(=O)CN(C)CC(=O)Nc2ccc(C)c([N+](=O)[O-])c2)c1	2.3	?	4123	-1.8
O=C1CSc2ccccc2N1Cc1ccc(F)cc1	5.6	14.3	21142*	-4.3
COc1ccc(-n2c(C)nn(C)c2=O)cc1	0.9	2.2	15801	-1.0
COc1cc(OC)nc(NC(C)=O)n1	-3.7	-4.4	23958*	-1.1
CCc1cc(=O)[nH]c(SCC(=O)N2CCC(Cc3ccccc3)CC2)n1	0.0	0.5	6112	3.8
Nc1cccc(-c2cn(-c3cc4cc(C#CC5(O)CCCCC5)ccc4oc3=O)nn2)c1	0.3	0.9	3582	-9.4
C=CCn1c(CCNC(=O)c2ccc(Cl)c(Cl)c2)nnc1SCCOc1ccc(OC)cc1	?	-2.6	21454*	0.5
